PubChem BioAssay AID588397 (National Center for Advancing Translational Sciences (NCATS), 2011)
Values joined by “and” are separate entries in the source; they are usually repeats but may differ in a detail not shown here. Identical values can stand only once. About 1,000 (77%) of roughly 1,300 compounds were called active. Inconclusive results (about 7%) are left out. Calls come from the whole dose curve; as a rule, active = well fitted inhibition curve with a large enough effect; inconclusive = small, poorly fitted or top-dose-only effect; inactive = no such curve, though single readings can be large or run the other way. So high a share suggests a set chosen from earlier hits. The list shows a part of the results.

Assay: qHTS of small molecules that selectively kill Giardia lamblia: Hit Validation.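 Note: viability measured as ATP content by luminescence so killing lowers signal; trophozoites exposed to compounds for 48 h anaerobically at 37 °C; nearly all actives have a fitted effect of over 65% in size.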
Conditions: Giardia lamblia trophozoite viability, dose-response; series mostly up to 38.3 µM
Outline: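 Each well holds 100 Giardia trophozoites and compound. After two days (48 hrs) at 37 deg C in anaerobic conditions, ATP is quantified by luminescence.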
Potency is the fitted concentration of half-maximal effect.

Row | Compound | Potency
1 | O=C(Nc1ccc2oc(-c3ccccc3F)nc2c1)c1ccc([N+](=O)[O-])o1 | 0.818 µM (active)
2 | C(=NN1CCCCCC1)c1ccc2ccccc2n1 | 1.03 µM (active)
3 | Cc1ccc(CN=c2c([N+](=O)[O-])nn(-c3ccc(Cl)cc3)n2O)cc1 | 7.29 µM (active)
4 | CN(C(=O)CN1CCN(c2ccc([N+](=O)[O-])cn2)CC1)c1ccccc1 | 4.1 µM (active)
5 | C=CCn1c(C)cc(C(=O)COC(=O)c2n[nH]c(=O)c3ccccc23)c1C | 4.6 µM (active)
6 | Cc1c(C(=O)O)sc2nc(SCC(=O)Nc3ccc(S(=O)(=O)NC(C)(C)C)cc3)[nH]c(=O)c12 | inactive
7 | Cc1onc(-c2ccccc2)c1C(=O)N/N=C/c1ccc([N+](=O)[O-])c(O)c1 | 3.26 µM (active)
8 | CCCCC(CC)C(=O)Nc1ncc([N+](=O)[O-])s1 (stereo not given) | 0.23 µM (active)
9 | COc1ccc(-c2nc(NCCCN(C)C)c3ccccc3n2)cc1 | 0.818 µM (active)
10 | CN(C(=O)c1ccc(NC(=O)Cc2ccc(NC(=O)C3CCCN(S(=O)(=O)c4cccc([N+](=O)[O-])c4)C3)cc2)cc1)C1CCCC1 (stereo not given) | inactive
11 | Nc1nc(Cl)nc2c1ncn2C1CC(O)C(CO)O1 (stereo not given) | 0.115 µM (active)
12 | O=C(COc1cccnc1[N+](=O)[O-])Nc1ccc2c(c1)CCC2 | 16.3 µM (active)
13 | CC(C)C(=O)N1CCN(c2ccc(NC(=O)c3ccc([N+](=O)[O-])o3)cc2Cl)CC1 | 1.03 µM (active)
14 | CC1(C)Oc2cc3oc(-c4cc(O)cc(O)c4)cc3cc2CC1O (stereo not given) | 1.45 µM (active)
15 | O=C(Nc1ccc2oc(-c3ccncc3)nc2c1)c1ccc([N+](=O)[O-])o1 | 0.918 µM (active)
16 | O=C(Nc1ccc2[nH]ncc2c1)c1ccccc1Cl | 5.79 µM (active)
17 | CCC(=O)Nc1nc(-c2cc([N+](=O)[O-])cs2)cs1 | 1.3 µM (active)
18 | O=C(NC1CCCCC1)c1ccc([N+](=O)[O-])o1 | 1.63 µM (active)
19 | CC(=O)c1c(C)n([O-])c2cc(C)ccc2[n+]1=O | 0.818 µM (active)
20 | Cc1ccc(C(=O)c2c3ccc([N+](=O)[O-])cc3[n+]([O-])n2CCCN)cc1 | 4.6 µM (active)
21 | C=Cc1ccc(CN2CCCN(Cc3ccc(F)cc3)S2(=O)=O)cc1 | inactive
22 | NC(=O)CCn1c(C(=O)c2cccc([N+](=O)[O-])c2)c2ccccc2[n+]1[O-] | 4.1 µM (active)
23 | CNN/C(N=Cc1ccc([N+](=O)[O-])s1)=N\S(=O)(=O)c1cc(C)c(Cl)cc1SCc1ccccc1 | 1.03 µM (active)
24 | O=C(Nc1cccc2ccccc12)c1ccc([N+](=O)[O-])o1 | 1.03 µM (active)
25 | Cn1c([N+](=O)[O-])cnc1N1CCN(c2nncs2)C1=O | 0.365 µM (active)
26 | COc1ccc(CC(=O)NCC(=O)Nc2ccccc2Br)cc1 | inactive
27 | Cc1ccccc1NC(NC(=O)OCCn1c([N+](=O)[O-])cnc1C)C(Cl)(Cl)Cl (stereo not given) | 0.729 µM (active)
28 | O=C(Nc1ccc2c(c1)OCCO2)c1ccc(Br)o1 | 5.16 µM (active)

Row | Compound | Potency
29 | [O-][n+]1c2cc(C(F)(F)F)ccc2c2n1CCN=C2c1ccc(Cl)cc1 | 0.41 µM (active)
30 | O=C(Cc1ccc(-n2c(=O)c3sccc3n(CC(=O)Nc3ccccc3)c2=O)cc1)NCc1ccco1 | inactive
31 | O=C(N/N=C/c1ccc([N+](=O)[O-])s1)c1ccccc1 | 1.63 µM (active)
32 | O=[N+]([O-])c1c(C(Cl)Cl)nn(-c2ccccc2)c1N1CCOCC1 | 1.83 µM (active)
33 | CSc1cccc(NS(=O)(=O)c2cn(C)cn2)c1 | inactive
34 | CC(C)N1CCc2c(sc(NC(=O)c3cc4cc([N+](=O)[O-])ccc4s3)c2C(N)=O)C1 | 2.59 µM (active)
35 | CC(NC(=O)C12CC3CC(CC(C3)C1)C2)C(=O)NN=Cc1ccc([N+](=O)[O-])o1 (stereo not given) | 1.83 µM (active)
36 | Nc1ccc[n+](CC(=O)c2ccc(F)cc2)c1 | 2.31 µM (active)
37 | CCN(C(=O)N(CC)c1ccccc1)c1ccccc1 | inactive
38 | COc1ccccc1NC(=O)C(=O)N/N=C/c1ccc([N+](=O)[O-])s1 | 2.05 µM (active)
39 | Cn1nc(N)c2c(-c3ccccc3)c(C#N)c(N)nc21 | 4.6 µM (active)
40 | COc1ccc(CNc2ccc([N+](=O)[O-])cn2)cc1 | 7.29 µM (active)
41 | Cc1cccc(N2CCN(C(=S)Nc3ccc4nc(N5CCN(C)CC5)cc(C)c4c3)CC2)c1C | 1.03 µM (active)
42 | CS(=O)(=O)N1CCN(c2ccccc2NC(=O)c2ccc([N+](=O)[O-])o2)CC1 | 1.3 µM (active)
43 | O=C(Nc1ccc(OCC(=O)N2CCOCC2)cc1)c1ccccc1F | 7.29 µM (active)
44 | O=C(Nc1cccc(Cl)c1N1CCOCC1)c1ccc([N+](=O)[O-])o1 | 1.3 µM (active)
45 | CN(C(=O)CSc1nc2ccccc2c(=O)n1-c1ccc(F)cc1)C1CCS(=O)(=O)C1 (stereo not given) | inactive
46 | CCOc1ccc(-c2cc(C(=O)N3CCN(c4ccccn4)CC3)c3ccccc3n2)cc1 | 1.63 µM (active) and 1.45 µM (active) and 3.26 µM (active)
47 | CN(C(=O)c1cc([N+](=O)[O-])ccc1NCc1cccnc1)c1ccccc1 | inactive
48 | N#C/C(=C(/O)c1ccc([N+](=O)[O-])s1)c1nc2ccccc2[nH]1 | 2.31 µM (active)
49 | Cc1csc(NC(=O)c2cn3ccccc3n2)n1 | 1.63 µM (active)
50 | O=c1[nH]cnc2ccc([N+](=O)[O-])cc12 | 1.63 µM (active)
51 | O=C(N/N=C/c1ccc([N+](=O)[O-])s1)C(O)c1ccccc1 (stereo not given) | 2.9 µM (active)
52 | O=C1SCCN1N=Cc1ccc([N+](=O)[O-])o1 | 0.326 µM (active)
53 | CC(=O)c1c(COC(=O)c2ccc(F)cc2)nc2ccccc2[n+]1[O-] | 6.5 µM (active)
54 | N/C(=N\OC(=O)c1ccc(Cl)cc1[N+](=O)[O-])c1ccccn1 | 8.18 µM (active)
55 | O=C(N/N=C\c1ccc([N+](=O)[O-])s1)c1cncc(Br)c1 | 2.9 µM (active)
